Read-out in assay [1]: Human Leukocyte Antigen - DR isotype (HLADR), HLA-DRA (gene 3122)
The assay can be described thus: BSK_CASM3C_HLADR: BioMAP Diversity Plus: CASM3C Assay for Human Leukocyte Antigen - DR isotype (HLADR) Biomarker Activity (AID 2283043).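 Further: cell-surface HLA-DR protein level quantified by ELISA.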 The following applies: primary human coronary artery smooth muscle cells; actives raise or lower the signal.

Read-out in assay [2]: Macrophage colony-stimulating factor (MCSF), CSF1 (gene 1435)
The assay can be described thus: BSK_CASM3C_MCSF: BioMAP Diversity Plus: CASM3C Assay for Macrophage colony-stimulating factor (MCSF) Biomarker Activity (AID 2283044).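 Further: M-CSF protein amount quantified by ELISA after 24 h exposure.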 The following applies: primary human coronary artery smooth muscle cells; actives raise or lower the signal.

Read-out in assay [3]: Low-density lipoprotein receptor (LDLR), LDLR (gene 3949)
As to the kind of experiment: BSK_CASM3C_LDLR: BioMAP Diversity Plus: CASM3C Assay for Low-density lipoprotein receptor (LDLR) Biomarker Activity (AID 2283045).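 Further: LDLR protein level on the cell surface quantified by ELISA.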 The following applies: primary human coronary artery smooth muscle cells; actives raise or lower the signal.

Read-out in assay [4]: Monocyte Chemoattractant Protein-1 (MCP1), CCL2 (gene 6347)
The assay can be described thus: BSK_CASM3C_MCP1: BioMAP Diversity Plus: CASM3C Assay for Monocyte Chemoattractant Protein-1 (MCP1) Biomarker Activity (AID 2283046).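 Further: MCP-1 level quantified by ELISA 24 h after dosing.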 The following applies: primary human coronary artery smooth muscle cells; actives raise or lower the signal.

Assay [5] is described as follows: BSK_CASM3C_Proliferation: Cell Proliferation Assessment in the BioMAP Diversity Plus: CASM3C Assay (AID 2283047).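 Further: sulforhodamine B total protein stain as relative cell number at 560 nm; sub-confluent cells exposed 48 h before staining; fitted both ways against DMSO so gain or loss of cell number.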 The following applies: primary human coronary artery smooth muscle cells.
Read-out in assay [6]: Monokine induced gamma interferon (MIG), CXCL9 (gene 4283)
The assay can be described thus: BSK_CASM3C_MIG: BioMAP Diversity Plus: CASM3C Assay for Monokine induced gamma interferon (MIG) Biomarker Activity (AID 2283048).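 Further: MIG protein level measured by ELISA.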 The following applies: primary human coronary artery smooth muscle cells; actives raise or lower the signal.

Read-out in assay [7]: serum amyloid A (SAA), SAA1 (gene 6288)
The assay can be described thus: BSK_CASM3C_SAA: BioMAP Diversity Plus: CASM3C Assay for serum amyloid A (SAA) Biomarker Activity (AID 2283049).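 Further: SAA protein level quantified by ELISA.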 The following applies: primary human coronary artery smooth muscle cells; actives raise or lower the signal.

A short description of assay [8]: BSK_CASM3C_SRB: Viability Assessment in the BioMAP Diversity Plus: CASM3C Assay (AID 2283050).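 Further: total protein by SRB staining as cytotoxicity measure in parallel cultures; cells exposed to compound for 24 h.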 The following applies: primary human coronary artery smooth muscle cells.
Read-out in assay [9]: Thrombomodulin, THBD (gene 7056)
The assay can be described thus: BSK_CASM3C_Thrombomodulin: BioMAP Diversity Plus: CASM3C Assay for Thrombomodulin Biomarker Activity (AID 2283051).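 Further: thrombomodulin protein level measured by ELISA 24 h after dosing.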 The following applies: primary human coronary artery smooth muscle cells; actives raise or lower the signal.

Read-out in assay [10]: Tissue Factor, F3 (gene 2152)
The assay can be described thus: BSK_CASM3C_TissueFactor: BioMAP Diversity Plus: CASM3C Assay for Tissue Factor Biomarker Activity (AID 2283052).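 Further: cell surface tissue factor protein level read by ELISA.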 The following applies: primary human coronary artery smooth muscle cells; actives raise or lower the signal.

Read-out in assay [11]: Interferon-gamma inducible Protein 10 (IP10), CXCL10 (gene 3627)
As to the kind of experiment: BSK_hDFCGF_IP10: BioMAP Diversity Plus: hDFCGF Assay for Interferon-gamma inducible Protein 10 (IP10) Biomarker Activity (AID 2283053). The following applies: primary human foreskin fibroblasts; actives raise or lower the signal. In outline: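 ELISA read-out of IP-10 (CXCL10) from primary human skin fibroblasts, 24 h after compound addition. Gain or loss of signal versus DMSO baseline, bidirectional curve fitting.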

Read-out in assay [12]: Urokinase-type plasminogen activator receptor (uPAR), PLAUR (gene 5329)
The assay can be described thus: BSK_CASM3C_uPAR: BioMAP Diversity Plus: CASM3C Assay for Urokinase-type plasminogen activator receptor (uPAR) Biomarker Activity (AID 2283054).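 Further: cell-surface uPAR protein level quantified by ELISA.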 The following applies: primary human coronary artery smooth muscle cells; actives raise or lower the signal.

Read-out in assay [13]: Vascular cell adhesion molecule 1 (VCAM1), VCAM1 (gene 7412)
As to the kind of experiment: BSK_CASM3C_VCAM1: BioMAP Diversity Plus: CASM3C Assay for Vascular cell adhesion molecule 1 (VCAM1) Biomarker Activity (AID 2283055).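 Further: VCAM-1 protein level quantified by ELISA on the cells.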 The following applies: primary human coronary artery smooth muscle cells; actives raise or lower the signal.

Read-out in assay [14]: Collagen III, COL3A1 (gene 1281)
The assay can be described thus: BSK_hDFCGF_CollagenIII: BioMAP Diversity Plus: hDFCGF Assay for Collagen III Biomarker Activity (AID 2283056). The following applies: primary human foreskin fibroblasts; actives raise or lower the signal. The gist of the method: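 Human foreskin primary fibroblasts were exposed to test chemicals for 24 h, after which collagen III was quantified by ELISA. Activity was fitted bidirectionally against DMSO as negative control and baseline.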

Read-out in assay [15]: Epidermal growth factor receptor (EGFR), EGFR (gene 1956)
The assay can be described thus: BSK_hDFCGF_EGFR: BioMAP Diversity Plus: hDFCGF Assay for Epidermal growth factor receptor (EGFR) Biomarker Activity (AID 2283057). The following applies: primary human foreskin fibroblasts; actives raise or lower the signal. In outline:
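ELISA readout of EGFR on human dermal fibroblasts (primary foreskin cells), 24 h post-dosing; bidirectional curve fit vs DMSO baseline, gain or loss of signal scored.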

Read-out in assay [16]: Interleukin-8 (IL8), CXCL8 (gene 3576)
As to the kind of experiment: BSK_hDFCGF_IL8: BioMAP Diversity Plus: hDFCGF Assay for Interleukin-8 (IL8) Biomarker Activity (AID 2283058). The following applies: primary human foreskin fibroblasts; actives raise or lower the signal. The gist of the method: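 hDFCGF human dermal fibroblasts; 24 h chemical exposure; IL-8 by ELISA; bidirectional curve fit vs DMSO baseline; gain or loss of signal scored.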

Assay [17] can be described thus: BSK_hDFCGF_Proliferation: Cell Proliferation Assessment in the BioMAP Diversity Plus: hDFCGF Assay (AID 2283059).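 Further: curves fitted for both rise and fall of signal versus DMSO baseline.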 The following applies: primary human foreskin fibroblasts. In outline:
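Primary human foreskin fibroblasts, sub-confluent; […]; 10% TCA fix, 0.1% SRB stain, A560 total protein. Gain/loss fitted bidirectionally vs DMSO control.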

Read-out in assay [18]: Macrophage colony-stimulating factor (MCSF), CSF1 (gene 1435)
As to the kind of experiment: BSK_hDFCGF_MCSF: BioMAP Diversity Plus: hDFCGF Assay for Macrophage colony-stimulating factor (MCSF) Biomarker Activity (AID 2283060). The following applies: primary human foreskin fibroblasts; actives raise or lower the signal. In outline:
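Human foreskin primary fibroblasts were treated with test chemical for 24 h, and M-CSF was then measured by ELISA. Data were fitted bidirectionally against DMSO as the negative control and activity baseline.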

Assay [19] is described as follows: BSK_hDFCGF_SRB: Viability Assessment in the BioMAP Diversity Plus: hDFCGF Assay (AID 2283061).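 Further: cells exposed to compound for 24 h before the read.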 The following applies: primary human foreskin fibroblasts. The gist of the method: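 Human foreskin primary fibroblasts were treated with compound and assessed 24 h after dosing. Total protein was measured by sulforhodamine B staining (0.1% SRB after 10% TCA fixation, 560 nm read) as a cytotoxicity marker, with bidirectional fitting against DMSO baseline.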

Read-out in assay [20]: TIMP metallopeptidase inhibitor 1 (TIMP1), TIMP1 (gene 7076)
The assay can be described thus: BSK_hDFCGF_TIMP1: BioMAP Diversity Plus: hDFCGF Assay for TIMP metallopeptidase inhibitor 1 (TIMP1) Biomarker Activity (AID 2283062). The following applies: primary human foreskin fibroblasts; actives raise or lower the signal. The gist of the method: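 Primary human foreskin fibroblasts in the hDFCGF system were dosed with compound for 24 h, then TIMP-1 was measured by ELISA. Activity was fitted bidirectionally relative to DMSO control; parallel SRB staining assessed cytotoxicity.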

The source made the active and inactive calls. How the source made its calls: active means hit-call score of the fitted dose curve at least 0.9, where 1 is the maximum; inactive means score below 0.9.

As for `NCc1cccc(C2CCN(C(=O)c3ccc(C#Cc4ccccc4F)o3)CC2)c1`, the AC50 (as a rule, the midpoint of the concentration-response curve, whichever way the signal moves) in assay [1] was 13.3 µM (active); in assay [2], 28.4 µM (active); in assay [3] it was 35.3 µM (active); in [5] it was 22.3 µM (active); in assay [6] it was 34 µM (active); in assay [7] it was 27.7 µM (active). Moreover, the AC50 in assay [8] was 16 µM (active); in [9], 4.76 µM (active); in [11], 8.64 µM (active); in [12] it was 30.7 µM (active); in [13] it was 15.9 µM (active); in assay [14], 5.12 µM (active). Further, the AC50 is 12.6 µM (active) in assay [15]; 11.9 µM (active) in [16]; 5.81 µM (active) in assay [17]; 7.78 µM (active) in [18]; 10.1 µM (active) in assay [19]; 11.8 µM (active) in assay [20]. Besides, the outcome in [4] and in assay [10] was inactive.

For `CC(O)CC(C)(C)O` (stereo not given), the result in assay [1], in [2], in assay [3], in assay [4], in [5] and in [6] was inactive. The outcome in assay [7], in assay [8], in assay [9], in assay [10], in assay [11] and in [12] was inactive. The result in assay [13], in assay [14], in assay [15], in assay [16], in assay [18] and in assay [19] was inactive. In addition, the result in [20] was inactive. Further, the AC50 in assay [17] is 14.1 µM (active).

`CC[C@H](NC(=O)c1cc(F)ccc1NS(=O)(=O)c1cccc2cccnc12)c1ccccc1`: the outcome in [1], in [2], in [4], in [5], in [6] and in assay [7] was inactive. The outcome in assay [8], in assay [10], in assay [11], in [12], in [13] and in [15] was inactive. Besides, the outcome in [16], in [18], in assay [19] and in [20] was inactive. Further, the AC50 is 7.05 µM (active) in assay [3], 10.8 µM (active) in assay [9], 8.58 µM (active) in assay [14] and 21.5 µM (active) in assay [17].

On to `CN(C[C@@H](CC[N+]12CCC(C3CCCCC3)(CC1)CC2)c1ccc(Cl)c(Cl)c1)C(=O)c1cc(C(F)(F)F)cc(C(F)(F)F)c1`, for which the concentration at half-maximal activity (AC50) in assay [1] was 12.7 µM (active); in assay [2], 14.9 µM (active); in assay [3], 14.3 µM (active); in [4] it was 15.6 µM (active); in [5], 9.26 µM (active); in assay [6], 31.1 µM (active). Further, the AC50 in [7] is 18 µM (active); in assay [8] it was 14.7 µM (active); in [10], 20 µM (active); in assay [11] it was 6.46 µM (active); in [12] it was 13 µM (active); in [13] it was 14.3 µM (active). Besides, the concentration at half-maximal activity (AC50) in assay [14] is 7.21 µM (active); in [15] it was 5.37 µM (active); in assay [16], 9.76 µM (active); in [17] it was 5.55 µM (active); in assay [18], 7.28 µM (active); in assay [19], 5.86 µM (active). For the same molecule, in assay [20], the AC50 was 7.05 µM (active). Besides, the result in assay [9] was inactive.

With `COc1ccc2cc(S(=O)(=O)N[C@H](CC(=O)N[C@H](Cc3ccc(CN4[C@H](C)CCC[C@@H]4C)cc3)C(=O)N(C)C(C)C)c3ccc4c(c3)OCO4)ccc2c1`, the concentration at half-maximal activity (AC50) is 27.8 µM (active) in assay [1]; 0.966 µM (active) in assay [3]; 24.9 µM (active) in assay [5]; 19.1 µM (active) in assay [8]; 7.64 µM (active) in assay [9]; 30.4 µM (active) in [11]. For the same molecule, the half-maximal activity concentration (AC50) in [14] was 2.07 µM (active); in [17], 9.97 µM (active); in assay [18] it was 19.1 µM (active); in [19], 27.7 µM (active); in assay [20], 37.4 µM (active). Also, the result in [2], in assay [4], in assay [6], in assay [7], in assay [10] and in assay [12] was inactive. For the same molecule, the result in assay [13], in assay [15] and in [16] was inactive.
